Compound activity as filed in PubChem BioAssay.
Rab9 prom act = qHTS Assay for Rab9 Promoter Activators | Huh7 Rab9 promoter-luciferase reporter, luminescence, 24 h | 320,000 tested, 2.8% active | Potency, µM (doses to about 9.22 µM), inactives show top-dose activation, negative = inhibition, hits mostly activators; also: % of control where 0% means no effect; nearly all actives have a fitted effect of over 60% in size
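Cell-based reporter: Huh7 stable for Rab9 promoter-driven luciferase, plated in reduced-serum medium with 10% FBS at 1500 cells/well, compound-treated 24 h at 37 °C, luminescence read after 10 min reagent.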
FLuc counter = qHTS profiling assay for firefly luciferase inhibitor/activator using purifed enzyme and Km concentrations of substrates (counterscreen for miR-21 project) | purified FLuc, Km substrates, luminescence inhibition | 360,000 tested, 6.9% active | Potency, µM (doses to about 57.5 µM), for the others: at the highest dose activity change, negative = inhibition, most hits filed as inhibitors;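 also: plate controls were vehicle for no effect and reference inhibitor for full effect; nearly all actives have a fitted effect of over 55% in size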
Target sequence (P08659 whole entry, looked up): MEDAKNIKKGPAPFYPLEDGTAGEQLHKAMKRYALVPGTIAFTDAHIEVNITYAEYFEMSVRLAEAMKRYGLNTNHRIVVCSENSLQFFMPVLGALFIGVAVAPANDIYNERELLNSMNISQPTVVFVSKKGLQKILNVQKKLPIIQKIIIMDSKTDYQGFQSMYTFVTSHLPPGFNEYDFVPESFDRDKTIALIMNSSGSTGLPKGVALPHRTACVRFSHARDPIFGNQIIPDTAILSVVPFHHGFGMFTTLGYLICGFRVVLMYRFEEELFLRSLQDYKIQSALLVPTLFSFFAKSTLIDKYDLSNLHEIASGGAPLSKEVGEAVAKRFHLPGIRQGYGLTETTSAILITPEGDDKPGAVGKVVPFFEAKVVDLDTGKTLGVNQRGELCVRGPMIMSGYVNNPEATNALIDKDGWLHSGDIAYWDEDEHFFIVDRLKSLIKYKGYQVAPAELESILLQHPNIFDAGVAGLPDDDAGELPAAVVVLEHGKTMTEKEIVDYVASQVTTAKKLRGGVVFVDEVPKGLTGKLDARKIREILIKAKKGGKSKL
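Biochemical qHTS of compounds, final roughly 60 µM downward over six points, against 10 nM purified firefly luciferase using Km concentrations of substrates (10 uM D-luciferin, 10 uM ATP) in Tris acetate pH 7.5 buffer; luminescence output.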
ELG1 genotoxic = qHTS screen for small molecules that induce genotoxicity in human embryonic kidney (HEK293T) cells expressing luciferase-tagged ELG1. Potency, µM (top dose mostly 46 µM), without a hit: at the highest dose activity change, positive = activation, actives largely listed as activators. 330,000 tested, 1.3% active. HEK293T ELG1-luciferase reporter, luminescence, 16 h; also: % of control where 0% means no effect; nearly all actives have a fitted effect of over 60% in size
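HEK293T cells expressing luciferase-tagged ELG1 were exposed to compound or DMSO vehicle for 16 hr at 37 °C and 5% CO2. Luciferase activity was then measured with ONE-Glo after 30 min at room temperature.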
ELG1 DNA repair = qHTS screen for small molecules that inhibit ELG1-dependent DNA repair in human embryonic kidney (HEK293T) cells expressing luciferase-tagged ELG1. HEK293T ELG1-luciferase reporter, luminescence, 16 h; DNA damage induced by 5-fluorouridine. Potency, µM (series often up to 46.1 µM), for inactives: top-dose activity change, negative = inhibition, actives largely listed as inhibitors. 330,000 tested, 2.3% active; also: % is scaled to controls: 0 for no effect and ±100 for the full control effect; nearly all actives have a fitted effect of over 55% in size
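Reporter activity after DNA damage by 5-fluorouridine is monitored. Compound-treated cells incubate 16 hr at 37 °C, then ONE-Glo is added for 30 min before luminescence reading.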
SMN2 splice enh = qHTS Assay for Enhancers of SMN2 Splice Variant Expression. 210,000 tested, 2.8% active. AID 1458, 2008. HEK293 SMN2-luciferase splicing reporter, luminescence, 30-36 h. Potency, µM (doses to about 46.1 µM), for the others: at the top dose activity change, positive = activation, actives largely listed as activators; also: % of control where 0% means no effect; nearly all actives have a fitted effect of over 55% in size
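HEK293 cells carry an SMN2 […]–luciferase reporter in which exon 7 inclusion puts luciferase in frame. Cells were plated 10-12 h before compound addition, then incubated 30-36 h at 37C. ONE-Glo luminescence was read; sodium butyrate at 4.5 mM final served as control.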
NPC1 prom act = qHTS Assay for NPC1 Promoter Activators. Potency, µM (top dose mostly 9.22 µM), without a hit: at the top dose activation, hits mostly activators. 320,000 tested, 2.4% active. Huh7 NPC1 promoter luciferase reporter, 24 h; also: % of control where 0% means no effect; nearly all actives have a fitted effect of over 60% in size
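Huh7 cells stably carrying NPC1 promoter–luciferase, plated in Opti-MEM with 10% FBS for 2 h, were exposed to compound in DMSO for 24 h at 37 °C; luciferase reagent was added for 10 min and luminescence read.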
* = called active by the depositor; ? = inconclusive; · = no result shown. Only some compounds are listed: those with a hit (about 9.2% of all), similar ones and a draw of the others. Calls follow the shape of the dose curve; as a rule, active = well fitted curve in the direction sought with a large enough effect; inconclusive = small, poorly fitted or top-dose-only effect, or another doubt; inactive = no such curve, though single readings can be large; an effect the other way counts as inactive or inconclusive. Potency is read from the fitted curve at half-maximal effect.

SMILES	Rab9 prom act	FLuc counter	ELG1 genotoxic	ELG1 DNA repair	SMN2 splice enh	NPC1 prom act
CCc1n[n+](CC(=O)c2ccccc2)c(N)s1	0.5µM*	2.4µM*	?	?	4µM*	0.32µM*
CCOC(=O)c1[nH]c2ccc(OC)cc2c1NC(=O)c1ccc(OC)c(OC)c1	-2%	-16%	1%	?	-1%	-8%
O=C(Oc1ccc(-c2ccccc2)cc1)C1C2CCCCC21 (stereo unspecified)	-5%	4.8µM*	17%	-1%	5%	-4%
COc1cccc(/C=N/NC(=O)C[n+]2ccccc2)c1O	-8%	?	1%	?	18%	1%
C[C@H]1C2=C3C(CC[C@H]4C(OCc5ccc(F)cc5C(F)(F)F)OC[C@](C)([C@@H]34)N(C(=O)OC(C)(C)C)C2)C(CO)C1CO (stereo partly specified)	·	·	·	·	-1%	·
O=C(O)c1cc(NC(=O)c2ccccc2F)cc(NC(=O)c2ccccc2F)c1	8%	0%	2%	16%	·	-2%
COc1cccc(/C=C(\C#N)c2nc3ccccc3[nH]2)c1OCC(=O)O	-1%	-26%	5%	18%	·	-1%
O=C(Nc1ccncc1)c1sc2ccccc2c1Cl	?	?	2%	5%	?	?
CN1CCN(c2ccccc2NC(=O)c2ccc(-c3ccccc3[N+](=O)[O-])o2)CC1	11%	-19%	-1%	-21%	·	0%
COc1cccc(NC(=O)COC(=O)c2nc3nccc(C)n3n2)c1	-3%	4%	3%	27%	-3%	-5%
Nc1nc2sc3c(c2cc1C(=O)NCC(=O)O)CCCC3	-16%	0.95µM*	-3%	-28%	·	0%
O=c1oc2cc(O)ccc2cc1-c1nnc(Nc2ccccc2F)s1	·	2.4µM*	·	·	4µM*	·
COc1ccc2c(c1)OC/C(=C\c1ccc(OC)c(O)c1)C2=O	·	·	·	·	-26%	·
CCOc1ccc2nc(NC(=O)CCn3cccc3)sc2c1	20%	?	1%	?	12%	15%
N#C/C(=N\Nc1cccc(F)c1)C(=N)N1CCCCCC1	0.56µM*	2.4µM*	?	?	13µM*	0.5µM*
Cc1ccc(-c2cc(C(=O)NCCCn3ccnc3)c3ccccc3n2)s1	-1%	17µM*	0%	-14%	-45%	1%
COc1ccc(Nc2nc(-c3ccccc3)nc3ccccc23)cc1S(=O)(=O)N1CCOCC1	-9%	-3%	-14%	8.2µM*	·	0%
COc1ccc(-c2nc(SCC(=O)Nc3cccc(C(C)=O)c3)n[nH]2)cc1	·	6.7µM*	·	·	·	·
CCC1=C2CC[C@H]3C(=O)N(CC)C(=O)[C@H]3[C@H]2[C@@]2(Cc3ccccc3)C(=NCC3CC3)OC(=O)N2C1=O	·	·	·	·	6%	·
CSCc1ccc(C(=O)NCCSc2ccc(Br)cc2)cc1	?	19µM*	?	?	·	?
Cc1onc(-c2ccccc2Cl)c1C(=O)O/N=C(\N)c1ccccc1	7%	6%	0%	-3%	·	6%
CC(C)Cc1ccc(CN2CCCC(NC(=O)c3cccc(-n4cnnc4)c3)C2)cc1 (stereo unspecified)	3%	?	-10%	?	·	-2%
CCOc1ccc(NC(=O)c2ccccn2)cc1	0.13µM*	0.48µM*	?	?	0.79µM*	?
Cc1ccc(N(C)C(=O)Cn2nc(Cc3ccncc3)c3ccccc3c2=O)cc1C	·	-3%	·	·	-11%	·
